Experimental data published in ChEMBL document CHEMBL3988442, “University of Dundee, Small-Polar-MMV Screening Library” (2021).

What was measured:
[1] = molecular target: T1, Aspartate--tRNA(Asp/Asn) ligase (Mycobacterium tuberculosis (strain ATCC 25618 / H37Rv)) (UniProt P9WFW3); experiment: Assay for Asp RNA synthetase-1 from Mycobacterium tuberculosis; assay type: functional; design: scale not given: direction of the effect not stated beside the values; settings: 30 µM; further: in the data most compounds retested in dose-response had high values
T1 sequence (whole entry): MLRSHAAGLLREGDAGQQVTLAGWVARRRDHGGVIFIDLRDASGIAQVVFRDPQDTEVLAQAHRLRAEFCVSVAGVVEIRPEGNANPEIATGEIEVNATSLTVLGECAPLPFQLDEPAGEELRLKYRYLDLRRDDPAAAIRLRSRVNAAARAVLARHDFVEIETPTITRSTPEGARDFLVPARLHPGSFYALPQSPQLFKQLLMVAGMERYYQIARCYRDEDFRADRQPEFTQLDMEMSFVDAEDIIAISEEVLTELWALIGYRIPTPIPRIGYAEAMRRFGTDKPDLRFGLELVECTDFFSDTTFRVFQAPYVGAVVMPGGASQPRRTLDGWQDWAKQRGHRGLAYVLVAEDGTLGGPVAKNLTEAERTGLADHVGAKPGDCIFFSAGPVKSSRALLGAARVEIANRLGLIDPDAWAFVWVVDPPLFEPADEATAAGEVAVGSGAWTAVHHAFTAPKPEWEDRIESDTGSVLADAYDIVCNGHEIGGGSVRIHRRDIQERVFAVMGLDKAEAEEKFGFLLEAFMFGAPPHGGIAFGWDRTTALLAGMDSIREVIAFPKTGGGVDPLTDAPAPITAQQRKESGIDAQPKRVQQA

[2] = molecular target: Shiga toxin 2 (Escherichia coli O157:H7) (UniProt P09385+P09386); experiment: E. coli 0.157:H7 Shiga Toxin SOP - stx2 screening assay; assay type: functional; design: scale not given: direction of the effect not stated beside the values; settings: 30 µM

| SMILES | Percent Effect [1] | Percent Effect [2] |
| --- | --- | --- |
| COCc1noc(C2(c3ccc(Br)cc3)CCOCC2)n1 | 0.524% | -0.633% |
| CCn1cc(CN2CCCN(C(=O)CCCn3cncn3)CC2)cn1 | -4.34% | -21.5% |
| CCCN(CC(=O)NC)C(=O)c1ccc(-c2ccsc2)nc1C | -3.29% | -2.59% |
| CCN(CC)Cc1cn2c(n1)CN(C(=O)c1cc(C)on1)CC2 | 3.22% | 2.01% |
| CC(=O)NCc1ccc(C(=O)N2CCCCC2Cn2cccn2)o1 (stereo unspecified) | 0.175% | -2.7% |
| CN(Cc1cccnc1)CC1CCCN1c1cccnn1 (stereo unspecified) | 1.15% | 6% |
| CC(C(=O)NCc1ccc(N2CCNC(=O)C2)cc1)n1cncn1 (stereo unspecified) | 3.94% | -118% |
| C=Cc1ccc(C(=O)N2CCCC(Nc3ccc(F)cc3)C2)cc1 (stereo unspecified) | -0.502% | -4.33% |
| CS(=O)(=O)NCC1CCCCN1C(=O)Nc1cccnc1N1CCCC1 (stereo unspecified) | -2.73% | 4.39% |
| CC1CCc2nc(O)c(C(=O)NCCN(C)C)cc2C1 (stereo unspecified) | -0.552% | -8.38% |
| CNc1cc(C2CCCN2C(=O)c2ccc3oc(=O)n(C)c3c2)ccn1 (stereo unspecified) | 4.04% | 7% |
| CC(C)N1Cc2c(C(=O)N3CCOCC3)nn(C)c2C1 | 0.382% | 5.36% |
| O=C1NCCN(CC2CC2)C12CCN(Cc1ccc3c(c1)OCO3)CC2 | 11.3% | -21.2% |
| CCn1cc(C(=O)N2CCCC(c3[nH]ncc3S(C)(=O)=O)C2)cn1 (stereo unspecified) | -3.25% | -8.37% |
| O=C(NCC1CCOC1)c1ccc(OCC(F)(F)F)nc1 (stereo unspecified) | -2.12% | -17.6% |
| Cc1cc(NC(=O)CCc2ccsc2)n(C)n1 | 1.87% | -17.7% |
| O=C(CN1CCC(c2cccc(F)c2)C1)NCC(F)(F)F (stereo unspecified) | -6.79% | 2.95% |
| COc1c(CNC(c2ccc(F)cc2)c2nccn2C)c(C)nn1C (stereo unspecified) | -6.01% | -17.1% |
